# Measured values: PubChem BioAssay AID1240 (Sanford-Burnham Center for Chemical Genomics, 2008)
# The campaign covered roughly 50,000 compounds. About 800 (1.6%) showed an effect of 50% or more. The full list was thinned out, with strong results kept by preference.
# Molecular target: Bcl-2-like protein 10 (Homo sapiens) (UniProt Q9HD36)
# Test: TR3 peptide-Bcl-B binding displacers, biochemical primary FP assay, phenotype converters (AID 1240);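 also: 0% = Bcl-B with tracer peptide and DMSO and 100% = tracer peptide lacking Bcl-B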
# Details: GST-Bcl-B / FITC-TR3 peptide fluorescence polarization; stronger effect = higher value; compound at 3.75 mg/L
# Chain of Bcl-2-like protein 10 (Homo sapiens) (Q9HD36 whole entry, looked up): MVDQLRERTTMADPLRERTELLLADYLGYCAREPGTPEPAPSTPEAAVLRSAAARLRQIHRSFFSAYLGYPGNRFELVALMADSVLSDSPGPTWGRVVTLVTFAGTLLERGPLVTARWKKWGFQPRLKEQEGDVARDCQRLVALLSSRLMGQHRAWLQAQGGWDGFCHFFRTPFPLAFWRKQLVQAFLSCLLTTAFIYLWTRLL
row,Structure (SMILES),displacement
1,N#CC(C#N)=Cc1ccc(-c2ccc(S(N)(=O)=O)cc2)o1,-0.4%
2,COc1cccc(CN2CCN(Cc3cccnc3)CC2)c1,-13.5%
3,N#Cc1c(NCc2ccccc2)ccnc1SCc1ccccc1,-4.8%
4,COc1ccc(-c2csc(/C(C#N)=C\c3sccc3C)n2)cc1,1.8%
5,Cc1ccc(NC(=O)/C(=C/c2ccccc2)c2ccccc2)cc1C,12.1%
6,O=C(Nc1ncc(Cc2ccc(F)cc2)s1)C1CCCO1 (stereo unspecified),15.4%
7,CCCC(=O)Nc1ccc2c(c1)Cc1ccccc1-2,-1.1%
8,COc1ccc(C2=CC(c3cccs3)C=C(c3ccc(OC)cc3)O2)cc1,162%
9,Cc1cccc(N2C(=O)S/C(=C/c3cccc([N+](=O)[O-])c3)C2=O)c1,14.3%
10,Nc1ccc2nc(SCC(=O)Nc3cccc(C(F)(F)F)c3)sc2c1,-3.3%
11,COC(=O)c1ccc(N/C=C\C(=O)c2ccc3c(c2)OCO3)cc1,23.7%
12,CCOC(=O)/C(C#N)=C/c1ccc(OCc2c(C)no[n+]2[O-])cc1,-1.9%
13,CN(C)c1ccc(/C=N/NC(=O)Cn2c3ccccc3c(=O)c3ccccc32)cc1[N+](=O)[O-],2.3%
14,O=C1c2ccccc2-n2c1cc(C=Nc1ccc(Cl)cc1)c2O,112%
15,Cc1cc(Br)ccc1NC(=O)c1ccc(C)c([N+](=O)[O-])c1,8.6%
16,CCOc1ccc(N2C(=O)S/C(=C\c3ccc(C)cc3)C2=O)cc1,-5.8%
17,CCCC1=NN2C(=N)/C(=C/c3ccccc3C)C(=O)N=C2S1,32.9%
18,CN1CCc2c(sc3c2C(=O)NC(c2ccc(Cl)s2)N3)C1 (stereo unspecified),4%
19,CCc1ccc(S(=O)(=O)Nc2ccccc2OC)cc1,13.8%
20,COc1ccc(NC(=O)CN(c2cc(OC)ccc2OC)S(C)(=O)=O)cc1,13.1%
21,COc1ccc(CC(=O)O/N=C(\N)Cc2ccc([N+](=O)[O-])cc2)cc1OC,14.2%
22,COC(=O)c1c(-c2cc(C)ccc2C)csc1N,-6.2%
23,COc1ccc(-c2nn(-c3ccccc3)cc2/C=C2\N=C(c3ccccc3)OC2=O)cc1[N+](=O)[O-],93.8%

row,Structure (SMILES),displacement
1,CCOC(=O)C1=C(O)/C(=C/c2ccc(O)cc2)SC1=Nc1ccc(Cl)cc1,104%
2,Cc1cc(C)c(-n2c(O)c(/C=C3\C=Nc4ccccc43)c(=O)[nH]c2=O)c(C)c1,-4.1%
3,O=C(Nc1ccc(-c2nc3ncccc3o2)cc1)c1ccc(-c2ccc(Br)cc2)o1,88.1%
4,Cc1ccc(-c2nc3cc(Cl)ccc3o2)cc1NC(=O)c1ccc2ccccc2c1,128%
5,Cc1nc2sc(C(=O)c3ccc(Br)cc3)c(N)c2c(C)c1C,132%
6,COc1ccc(N)cc1-n1c(C)ccc1C,42.5%
7,O=C(/C=C/c1ccc(F)cc1)c1nc2ccccc2s1,-6%
8,Cc1ccccc1NC(=O)c1cc(-c2ccccc2)nc2c(Cl)cccc12,-13.6%
9,N#C/C(=C/c1ccc(C#N)cc1)C(=O)Nc1cccc(Br)c1,-8.5%
10,COc1ccc(Cl)cc1/C=C1/C(=O)NN(c2cccc(Br)c2)C1=O,-1.3%
11,O=C1NC(=O)N(c2ccc3c(c2)OCO3)C(=O)/C1=C/c1ccc(I)o1,17.5%
12,COc1ccc(C(=O)Nc2ccc(Br)c(C)c2)c(OC)c1,14.5%
13,Cc1cccc(OCCn2c(N)nc3ccccc32)c1,-10.3%
14,C/C(=N\NC(=O)c1cc2ccccc2cc1O)c1ccco1,10%
15,CC(=O)c1cccc(NC(=O)/C(=C\c2ccc(Br)cc2)NC(=O)c2ccc(C)cc2)c1,2.4%
16,COc1ccc(C(=O)Nc2sc3c(c2C#N)CCCCC3)cc1,-3.4%
17,C/C(=N/NC(=O)c1cccnc1)c1cc(O)ccc1O,-12%
18,COc1cc(/C=N/N2C(=O)C3C4C=CC(CC4)C3C2=O)cc(I)c1O (stereo unspecified),3.3%
19,COc1ccc(C(=O)Nc2ccc(N(C)C)cc2)cc1,6%
20,CC(C)C(=O)NC(c1ccc(N(C)C)cc1)c1c(O)ccc2ccccc12 (stereo unspecified),6.4%
21,O=C(NCc1cccs1)c1cc2n(n1)C(C(F)(F)F)CC(c1cccs1)N2 (stereo unspecified),0%
22,COc1cc(N=Cc2c(O)n(-c3ccc(Cl)cc3)c(=O)[nH]c2=O)cc(OC)c1,70.5%
23,O=C(O)c1ccc(NC(=O)c2ccc(Cl)cc2)cc1,-3.6%

row,Structure (SMILES),displacement
1,CCCOc1c(I)cc(I)cc1/C=C(/C#N)c1nc2ccc(C)cc2[nH]1,-4.9%
2,COc1ccc2c(c1)C1C=CCC1C(c1cccc([N+](=O)[O-])c1)N2 (stereo unspecified),-2.3%
3,CC(=O)N(Cc1ccc2c(c1)OCO2)C1CC(=O)N(c2ccc(Br)cc2)C1=O (stereo unspecified),72.3%
4,O=C1NC(=S)NC(=O)C1=Cc1ccccc1OS(=O)(=O)c1ccc([N+](=O)[O-])cc1,-7.8%
5,c1ccc2c(c1)nc(N1CCOCC1)c1ccccc12,-0.6%
6,Cc1cc(C)n(C2CC(=O)N(c3ccccc3)C2=O)n1 (stereo unspecified),0.8%
7,CN(C)CCCNC(=O)/C=C/c1ccc(Cl)cc1,14%
8,COc1ccc(/C(O)=C/c2nc3ccccc3oc2=O)cc1,-1.7%
9,COc1ccc(OC)c(/C=C2/SC(=O)N(CNc3ccc(Br)cc3C)C2=O)c1,90.9%
10,C=CCN1C(=O)/C(=C\c2ccco2)C(C(=O)OC)=C1C,65.4%
11,CCOc1ccc2nc(NC(=O)C(c3ccccc3)c3ccccc3)sc2c1,66.7%
12,CCOc1cc(/C=C2/C(=O)ON=C2c2ccc(Cl)cc2)ccc1OC,118%
13,COc1ccc(NC(=O)C2=C(C)NC(=O)NC2c2cccc(Cl)c2)cc1 (stereo unspecified),83.7%
14,Cc1ccc(NS(=O)(=O)c2ccc([N+](=O)[O-])cc2)cc1,15.1%
15,CC1(C)OC(=O)C(=Cc2ccc(-c3ccc(Cl)cc3Cl)o2)C(=O)O1,34.4%
16,CCOC(=O)C1=C(O)CSC1=Nc1ccc(Cl)cc1,-6.7%
17,Cc1ccc(N2NC(=O)/C(=C/C=C/c3ccccc3)C2=O)cc1C,8.4%
18,CN1C(=O)C(=Cc2ccc(-c3ccc(Cl)c(Cl)c3)o2)C(=O)N(C)C1=O,-3.8%
19,O=C(/C=C/c1ccc([N+](=O)[O-])cc1)Nc1ccc(F)cc1,-2.7%
20,O=C(Nc1ccc(-c2nc3ccccc3s2)c(O)c1)c1ccc2c(c1)OCCO2,-3.8%
21,O=C(COc1ccc2ccccc2c1)NCC1CCCO1 (stereo unspecified),12.6%
22,COc1cc(C=C2C(=O)N(C)C(=O)N(C)C2=O)ccc1OCCOc1ccc([N+](=O)[O-])cc1,26.1%
23,CCOC(=O)c1cc(CC)sc1NC(=O)c1cc([N+](=O)[O-])ccc1N1CCN(CC)CC1,-2.3%

row,Structure (SMILES),displacement
1,CC(=O)C1=C(Nc2ccc(Br)cc2)CC(C)(O)C(C(C)=O)C1c1ccc(C)cc1 (stereo unspecified),-4.9%
2,CC(C)c1ccc(N2C(=O)NC(=O)/C(=C/c3ccc(O)c(O)c3)C2=O)cc1,-20.3%
3,COc1cc([N+](=O)[O-])ccc1-c1ccc(/C=C2\C(=O)NC(=O)N(c3ccccc3)C2=O)o1,132%
4,CCOC(=O)c1c(NC=O)sc2c1CCC2,-2.1%
5,Cc1nc2c(sc3nc(C)c(C)c(C)c32)c(=O)o1,0%
6,CCOC(=O)c1c(NC(C)=O)sc(I)c1-c1ccccc1,0.8%
7,Oc1ccc2ccccc2c1C=Nc1ccc2oc(-c3ccccc3Br)nc2c1,120%
8,COc1ccccc1OCC(=O)Nc1ccc2c(c1)OCCO2,2.2%
9,N#C/C(=C\c1ccc(I)o1)c1ccccc1,-34%
10,CN(C)c1ccc(-c2ncnn2-c2sc3c(c2C#N)CCCC3)cc1,3.1%
11,O=C(Nc1ccc(Cl)c(Cl)c1)c1cc([N+](=O)[O-])ccc1N1CCCCC1,14%
12,CCn1c2ccccc2c2cc(C=Nc3ccccc3C(=O)Nc3ccccc3)ccc21,-5.9%
13,O=C1N/C(=N/N=C\c2ccc(-c3ccc(Cl)cc3)o2)SC1Cc1ccccc1 (stereo unspecified),17%
14,Clc1ccc(CN2CCN(/N=C\c3ccc(OCc4ccccc4)cc3)CC2)cc1,-9.5%
15,CC(=O)N(C1=C(N2CCCCC2)C(=O)c2ccccc2C1=O)c1ccc(C)cc1,11.1%
16,COC1C(C)=CC(=O)N1Cc1ccccc1 (stereo unspecified),4.4%
17,CC(=O)c1cccc(NC(=O)/C(=C\c2cccnc2)NC(=O)c2ccccc2)c1,-5.3%
18,CCCCCCCNC1CC(=O)N(c2ccc(Br)cc2)C1=O (stereo unspecified),1.7%
19,COc1ccc(C(=O)Nc2ccccc2C(=O)NCCCn2ccnc2)cc1,11.9%
20,COc1cc(C=C2C(=O)NC(=O)NC2=O)ccc1OCCSc1ccc(C)cc1,64.1%
21,COc1ccccc1CC(=O)Nc1cc(C)ccn1,12.9%
22,C=CCN1C(=O)/C(=C\c2ccc(-c3ccc(F)cc3)o2)C(=O)NC1=S,-3.3%
23,O=C(NCc1ccccn1)C(=O)N/N=C/c1ccccc1C(F)(F)F,-19.3%

row,Structure (SMILES),displacement
1,Cc1ccsc1/C=C(\C#N)c1nc(-c2cccc([N+](=O)[O-])c2)cs1,147%
2,CCOc1ccc(S(=O)(=O)NCc2ccccc2Cl)c2ccccc12,3.4%
3,Cc1sc2nc(SCC(=O)NCCO)n(-c3ccccc3)c(=O)c2c1C,1.9%
4,Cc1ccc(/C=C2\SC(=S)N(CCc3ccccc3)C2=O)cc1,17%
5,O=C(O)CCCCCN1C(=O)C(=O)/C(=C(/O)c2ccccc2)C1c1ccc([N+](=O)[O-])cc1 (stereo unspecified),-3.9%
6,Clc1ccc(N2CCN(N=Cc3c(Cl)cccc3Cl)CC2)cc1,8.5%
7,CCc1ccc2oc(-c3cccc(NC(=O)c4ccc5c(c4)OCCO5)c3)nc2c1,0.9%
8,CN(C)c1ccc(C(O)C(C)(O)c2nc3ccccc3n2C)cc1 (stereo unspecified),6.1%
9,COc1cc(/C=C(/C#N)c2nc3ccccc3[nH]2)c([N+](=O)[O-])cc1OCCC(C)C,69.6%
10,O=C(Nc1ccc(S(=O)(=O)N2CCc3ccccc32)cc1)c1ccc(-c2ccccc2)cc1,89.5%
11,NC1=NC(=O)/C(=C\c2ccc(S(=O)(=O)O)cc2)S1,12.8%
12,COc1ccc(S(=O)(=O)N(Cc2ccccc2)c2ccccc2C(=O)N2CCOCC2)cc1,-1.1%
13,Cc1ccc(C2/C(=C(\O)c3ccccc3)C(=O)C(=O)N2CCCC(=O)O)cc1 (stereo unspecified),1.4%
14,CCCOc1cccc(NC(=O)c2c(-c3ccccc3)noc2C)c1,-5.5%
15,CC(C)(C)c1ccc(/C=C2\NC(=S)NC2=O)cc1,-20.2%
16,O=C(O)CSc1nnc(-c2ccco2)n1-c1ccccc1,0.4%
17,O=C(Nc1ccc(-c2nc3cc(Cl)cc(Cl)c3o2)cc1)c1cccc([N+](=O)[O-])c1,62.7%
18,C=CCN1C(=O)/C(=C\c2ccc(OCc3ccc(Br)cc3)c(OC)c2)SC1=S,-11.3%
19,CN(C)c1ccc(/C=C/c2nc3ccccc3c(=O)n2-c2cccc3ccccc23)cc1,105%
